According to paper PMC4336329 (PLoS ONE, 2015):
Screen size: about 310,000 compounds; about 14,000 (4.5%) showed an effect of 50% or more. The effect is printed as a negative number. The list comes from a sample in which strong results are over-represented; it also holds similar structures and randomly drawn compounds.

target: human ether-à-go-go-related gene (hERG) potassium channel (human, UniProt Q12809); experiment: primary screen, population patch clamp on CHO cells stably expressing hERG; higher = less effect of the substance
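Note: peak tail current of the secondary pulse compared with the same well before compound.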

Chain of human ether-à-go-go-related gene (hERG) potassium channel (Q12809 whole entry, looked up): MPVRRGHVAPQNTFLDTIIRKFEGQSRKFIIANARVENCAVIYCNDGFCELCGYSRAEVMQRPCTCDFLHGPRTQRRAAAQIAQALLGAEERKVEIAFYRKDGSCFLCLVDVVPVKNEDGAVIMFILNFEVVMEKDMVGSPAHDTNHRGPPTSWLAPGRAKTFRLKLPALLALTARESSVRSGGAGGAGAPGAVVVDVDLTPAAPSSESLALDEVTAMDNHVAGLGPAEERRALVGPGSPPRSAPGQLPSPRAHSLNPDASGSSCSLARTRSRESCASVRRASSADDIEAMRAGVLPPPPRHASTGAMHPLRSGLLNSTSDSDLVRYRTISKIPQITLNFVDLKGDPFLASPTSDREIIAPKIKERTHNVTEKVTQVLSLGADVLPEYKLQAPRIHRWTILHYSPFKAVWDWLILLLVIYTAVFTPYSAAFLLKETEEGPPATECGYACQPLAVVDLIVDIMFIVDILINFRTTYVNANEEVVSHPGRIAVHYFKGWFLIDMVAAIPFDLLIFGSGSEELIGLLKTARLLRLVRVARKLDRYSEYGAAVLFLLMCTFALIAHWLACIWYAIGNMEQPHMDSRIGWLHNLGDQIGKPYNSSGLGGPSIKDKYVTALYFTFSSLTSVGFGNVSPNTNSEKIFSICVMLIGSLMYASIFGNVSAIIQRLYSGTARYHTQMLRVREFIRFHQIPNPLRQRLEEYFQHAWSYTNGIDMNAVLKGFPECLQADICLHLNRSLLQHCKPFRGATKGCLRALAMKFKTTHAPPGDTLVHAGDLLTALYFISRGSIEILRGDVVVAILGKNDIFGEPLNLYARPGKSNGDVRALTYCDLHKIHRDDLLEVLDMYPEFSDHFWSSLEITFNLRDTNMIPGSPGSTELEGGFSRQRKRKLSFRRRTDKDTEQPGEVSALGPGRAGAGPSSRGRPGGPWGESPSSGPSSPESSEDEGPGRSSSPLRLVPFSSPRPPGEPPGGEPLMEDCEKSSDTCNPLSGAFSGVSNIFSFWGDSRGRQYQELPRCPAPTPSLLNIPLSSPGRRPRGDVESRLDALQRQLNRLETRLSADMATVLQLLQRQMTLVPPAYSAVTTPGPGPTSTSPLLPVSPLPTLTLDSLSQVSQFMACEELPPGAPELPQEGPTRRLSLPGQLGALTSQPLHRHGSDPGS

Row | SMILES | hERG current change (%, negative = inhibition) at 10uM [%]
1 | CCCCCn1c(N)c(C(=O)NCCN2CCOCC2)c2nc3ccccc3nc21 | -17.1
2 | CS(=O)(=O)N(CC(=O)NCCSCc1cccc(Cl)c1)c1ccccc1F | -20.2
3 | O=C(CCC1CC(=O)Nc2ccccc21)NCc1ccc(F)cc1 (centres unmarked) | -17.6
4 | Cc1ccc2cc(C#N)c(N3CCCN(C(=O)c4cnccn4)CC3)nc2c1 | -42.4
5 | Oc1ccccc1N=N/C(=N/Nc1ccccc1O)c1ccccc1 | 8.83
6 | Cc1cc(-c2ccc(C)c(S(=O)(=O)NCCN3CCC(C)CC3)c2)on1 | -12.8
7 | CCOP(=O)(OCC)C(Nc1ccc([N+](=O)[O-])cc1)c1ccc(Cl)cc1 (centres unmarked) | -76
8 | COCc1ccc(C(=O)NC2CCCN(Cc3ccccc3F)C2)o1 (centres unmarked) | 11.2
9 | Cc1cccn2c(=O)c3cc(C(=O)NCCc4ccccc4)sc3nc12 | -6.84
10 | COc1ccc(OCC(O)CN2CCCC2)cc1 (centres unmarked) | 15.2
11 | c1ccc(C[C@H]2CN=C(Nc3ccccc3)N2CCC2CCCC2)cc1 | -70.4
12 | O=C(NC1CCCc2ccccc21)c1cn2ccccc2n1 (centres unmarked) | -25.5
13 | N#CCSc1nnc(COc2cccc3ccccc23)n1-c1cccc(Cl)c1 | 8.77
14 | CC12CCC(=O)N1C(C(=O)OCC(=O)Nc1cccc(S(=O)(=O)N3CCCCCC3)c1)CS2 (centres unmarked) | -86.8
15 | Cc1nc([N+](=O)[O-])c(N2CCN(C)CC2)n1Cc1ccccc1 | -10.4
16 | Cc1ccc(C)c(S(=O)(=O)N2CCN(C(=O)CNC(=O)c3ccc4ccccc4c3)CC2)c1 | -28.1
17 | CC(Cc1cccs1)NC(=O)Nc1ccc(F)cc1 (centres unmarked) | 18.2
18 | CCOC(=O)N1CCN(C(=O)/C(=C/c2ccc(N(C)C)cc2)NC(=O)c2ccccc2)CC1 | -45.6
19 | CCOC(=O)C1CCN(c2nc3cc(OC)ccc3cc2C#N)CC1 | -16
20 | Cc1ccc(CNC(=O)C2C3C=CC(C3)C2C(=O)O)cc1 (centres unmarked) | -3.26
21 | O=C(O)C(=O)O.Oc1ccccc1NCC(O)Cn1ccc2ccccc21 (centres unmarked) | 13.4
22 | CCOc1ccc(CN2CCC(Cc3ccccc3)CC2)cc1 | -78.3
23 | CCOc1ccccc1N1CCN(C(=O)NCc2ccc(Cl)cc2)CC1 | -14.6
